This note sets out measurements from PubChem BioAssay (NCI).

Each structure is given as a SMILES string. Compounds without any hit were thinned out: in the full panel of roughly 83,000, 20% have a hit.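 48-hour exposure, single concentration, 96-well plates; percent growth endpoint where 0 means no net growth. Active: below 10.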 Values without a mark were called inactive. Activity calls are given as the source filed them.

Some test systems named below: T-47D breast; BT-549 breast; MDA-MB-435 melanoma; SW-620 colon; MCF7 breast; HCT-116 colon; HCC-2998 colon; KM12 colon.
Common to all, as to assay: NCI-60 one-dose screen, 48 h (100 = growth as untreated, 0 = no growth, -100 = all killed)
Common to all, as to settings: 10 µM unless noted

On to `CN1CCN(Cc2ccc(NC(=O)c3cncc(C#Cc4cnn5ccccc45)c3)cc2C(F)(F)F)CC1`, for which the growth in the assay with T-47D breast is 35.5%; with BT-549 breast it was 41%; in the assay on MDA-MB-435 melanoma it was 6.02% (active); in the assay with SW-620 colon, -14.3% (active); with MCF7 breast, 0.711% (active); in the assay with HCT-116 colon it was 4.92% (active). Moreover, the growth with HCC-2998 colon was -19.1% (active); in the assay on KM12 colon, 0.221% (active).
On to `C#CCn1cnc2c(Nc3cccc(NC(=O)CCl)c3)ncnc21`, for which the growth in the assay with T-47D breast is 34.7%; with BT-549 breast it was 35.1%; in the assay on MDA-MB-435 melanoma, 22.6%; in the assay with SW-620 colon it was 20.6%; in the assay on MCF7 breast it was 14.1%; in the assay with HCT-116 colon, 12.9%. Further, the growth is 77.6% with HCC-2998 colon and 37.7% in the assay with KM12 colon.
`CCC/C(=N\NC(N)=O)C(OC)OC`: the growth is 114% in the assay on T-47D breast; 110% with BT-549 breast; 110% with MDA-MB-435 melanoma; 110% with SW-620 colon; 90.8% in the assay with MCF7 breast; 102% with HCT-116 colon. Moreover, the growth is 99.3% with HCC-2998 colon and 97.7% in the assay on KM12 colon.
Take `CN1CCCc2cc(/C=C3/SC(=S)N(CCc4ccc(O)cc4)C3=O)ccc21`: the growth in the assay on T-47D breast is 84%; with BT-549 breast it was 84.9%; in the assay on MDA-MB-435 melanoma it was 17.5%; with SW-620 colon, 85%; in the assay with MCF7 breast it was 72.2%; with HCT-116 colon, 89.3%. In addition, the values for the growth with HCC-2998 colon and in the assay on KM12 colon were 106% and 48.7%, respectively.
In the case of `CCOc1ccc(NC(=O)c2cc(OC)c(OC)c(OC)c2)cc1`, the growth in the assay on T-47D breast is 37.2%; with BT-549 breast, 44.5%; in the assay with MDA-MB-435 melanoma, -10.9% (active); with SW-620 colon, 31.6%; in the assay on MCF7 breast it was 20.8%; with HCT-116 colon, 18%. The growth in the assay on HCC-2998 colon was 55.5%; with KM12 colon, 22.8%.
`CC(C)[C@@]12C[C@@H](OC(=O)COC(=O)c3ccccc3)[C@@](C)(O1)[C@@H]1CC[C@@H](C)[C@H]1[C@@H]2OC(=O)/C=C/c1ccccc1`: the growth in the assay with T-47D breast is 60.1%; with BT-549 breast, 22.9%; in the assay on MDA-MB-435 melanoma it was 99.8%; with SW-620 colon it was 100%; in the assay on MCF7 breast, 81.9%; in the assay on HCT-116 colon, 83.6%. Further, the values for the growth in the assay on HCC-2998 colon and in the assay on KM12 colon were 97.2% and 94.9%, respectively.
In the case of `CCN(CCO)CC(C)Nc1ccc([N+](=O)[O-])c2sc3ccccc3c(=O)c12` (stereo not given), the growth with T-47D breast was 39.9%; in the assay on BT-549 breast, 58.9%; with MDA-MB-435 melanoma, 23.5%; with SW-620 colon it was 18.6%; with MCF7 breast it was 13.1%; in the assay with HCT-116 colon, 11.8%. In addition, the growth with HCC-2998 colon was 38.6%; with KM12 colon it was 37.9%.
`O=C1CCC(C(=O)NN(c2ccccc2)c2ccccc2)N1` (stereo not given): the growth is 103% with T-47D breast; 30.2% in the assay with BT-549 breast; 93.8% in the assay with MDA-MB-435 melanoma; 100% with SW-620 colon; 98% in the assay with MCF7 breast; 15.5% with HCT-116 colon. Also, the growth in the assay with HCC-2998 colon was 110%; in the assay with KM12 colon, 87.3%.
Turning to `CCOC(=O)c1c(C)nc2c(c1N)CC(=O)N2Cc1cc(OC)c(OC)c(OC)c1`, the growth is 28.7% in the assay on T-47D breast; 48.7% in the assay with BT-549 breast; 4.24% (active) with MDA-MB-435 melanoma; 33.4% in the assay on SW-620 colon; 26.9% in the assay with MCF7 breast; 20.5% in the assay on HCT-116 colon. Besides, the growth in the assay with HCC-2998 colon was 65.6%; in the assay on KM12 colon, 30.1%.
Take `CC(O)c1ncc(/C=C2\SC(=S)N(Cc3ccccc3)C2=O)s1` (stereo not given): the growth with T-47D breast is 42.4%; in the assay on BT-549 breast, 92.9%; in the assay on MDA-MB-435 melanoma, 80.5%; in the assay with SW-620 colon, 90.3%; in the assay on MCF7 breast, 80.3%; in the assay on HCT-116 colon, 96%. Besides, the growth in the assay on HCC-2998 colon is 120%; in the assay on KM12 colon, 81%.
`COc1cc(Nc2c3ccc(Cl)cc3nc3ccc(OC)cc23)c2ncccc2c1`: the growth was 48.6% in the assay with T-47D breast; 56.2% in the assay with BT-549 breast; 65.6% with MDA-MB-435 melanoma; 45.7% in the assay with SW-620 colon; 40.3% in the assay with MCF7 breast; 26% in the assay with HCT-116 colon. Further, the growth was 44.8% in the assay on HCC-2998 colon and 39.3% with KM12 colon.
With `Nc1n[nH]c2ccc([C@@H]3Nc4cc5[nH]ncc5cc4[C@H]4C5CCC(C5)[C@@H]34)cc12` (stereo not given in full), the growth in the assay with T-47D breast was 51.9%; in the assay on BT-549 breast, 11.3%; in the assay on MDA-MB-435 melanoma it was -41.2% (active); with SW-620 colon it was 21.6%; with MCF7 breast, 12.3%; with HCT-116 colon it was 8.92% (active). Moreover, the growth was 18.1% in the assay with HCC-2998 colon and 15.6% in the assay with KM12 colon.
`O=C(CCCCCCN1CC(=O)N2[C@@H](C3CCCCC3)c3[nH]c4ccccc4c3C[C@H]2C1=O)NO`: the growth in the assay on T-47D breast is 44.2%; with BT-549 breast, 80.6%; in the assay on MDA-MB-435 melanoma it was 60.6%; in the assay on SW-620 colon, 47%; in the assay on MCF7 breast, 51.6%; in the assay on HCT-116 colon it was 27%. The growth in the assay on HCC-2998 colon was 94%; with KM12 colon, 81.3%.
Regarding `Cc1c(N2CN3C[C@H](C)N4CN(c5c(C)n(C)n(-c6ccccc6)c5=O)CN5C[C@@H](C)N(C2)C3C54)c(=O)n(-c2ccccc2)n1C` (stereo not given in full), the growth with T-47D breast is 105%; in the assay on BT-549 breast it was 113%; with MDA-MB-435 melanoma, 105%; with SW-620 colon it was 103%; with MCF7 breast, 94.9%; with HCT-116 colon, 96.9%. The growth was 106% in the assay on HCC-2998 colon and 104% in the assay with KM12 colon.
With `CCC(CC)(N(CC(=O)O)CC(=O)O)C(CC)(CC)N(CC(=O)O)CC(=O)O`, the growth was 96.3% in the assay with T-47D breast; 117% in the assay with BT-549 breast; 126% in the assay with MDA-MB-435 melanoma; 112% with SW-620 colon; 100% in the assay on MCF7 breast; 110% in the assay with HCT-116 colon. The growth was 98.1% in the assay on HCC-2998 colon and 120% in the assay with KM12 colon.
